The nature of assay [1]: antimalarial activity against Dd2 strain (AID 2302;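 active = growth inhibition above 50% at the single 2 µM test dose, taken to imply half-maximal potency below 2 µM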;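 note: 0% = DMSO untreated growth and 100% = chloroquine plus artemisinin killed control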). To be noted: P. falciparum Dd2 in RBCs, LDH growth readout, 72 h; at 2 µM; hits give high values.
The nature of assay [2]: HepG2 cytotoxicity, primary screen, cytotoxicity control for P. falciparum antimalarial project, cell-based, ATP luminescence (AID 2303;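 active = inhibition above 50%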;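 note: 0% = DMSO wells and 100% = digitonin-killed cells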). To be noted: HepG2 viability, 24-48 h, at 10 µM, hits give high values.
Assay [3] concerns the target L-lactate dehydrogenase (Plasmodium falciparum (isolate CDC / Honduras)) (UniProt Q27743). The assay can be described thus: PfLDH activity inhibition – cell lysate, 3D7 strain, counter-screen for P. falciparum growth inhibition project (AID 2304).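 Note: 0% = vehicle and 100% = reference inhibitor.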 The note with it: P. falciparum 3D7 crude extract, LDH APAD/NBT absorbance; at 2 µM; hits give high values.
Assay [4] is described as follows: inhibition of 3D7 malaria parasite growth – strain 3D7 (AID 2306).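 Note: 0% = DMSO wells and 100% = chloroquine plus artemisinin control wells.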 The note with it: P. falciparum 3D7 erythrocytic growth, LDH absorbance, 72 h; at 2 µM; hits give high values.
Assay [5] has as its target Calcium-dependent protein kinase 1 (Plasmodium falciparum (isolate 3D7)) (UniProt P62344). The assay can be described thus: PfCDPK1 kinase inhibitors, biochemical, TCAMS library (AID 1159585; cut-off not given, nearly all actives have IC50 up to about 0.98 µM;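 note: inhibitors leave more ATP so luminescence rises with inhibition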). To be noted: recombinant PfCDPK1, Kinase-Glo ATP depletion luminescence.
The target in assay [6] is Plasmodium falciparum protein kinase 6 (PK6, PF3D7_1337100) (UniProt Q8IDW1). Put plainly: PfPK6 kinase inhibitors, biochemical, TCAMS library (AID 1159586). The note with it: recombinant PfPK6, Kinase-Glo ATP depletion luminescence.
The target of assay [7] is Protein kinase 7 (PK7), Plasmodium falciparum 3D7 (PF3D7_0213400) (UniProt Q7YTF7). Put plainly: inhibition of Plasmodium PK7 catalytic activity – biochemical, TCAMS antimalarial set, Kinase-Glo luminescence (AID 1159587). The note with it: recombinant PfPK7, Kinase-Glo ATP depletion luminescence.
The target in assay [8] is Calcium-dependent protein kinase 4 (Plasmodium falciparum (isolate 3D7)) (UniProt Q8IBS5). Put plainly: PfCDPK4 kinase inhibitors, biochemical, TCAMS library (AID 1159588; cut-off not given, nearly all actives have IC50 up to about 0.91 µM). The note with it: recombinant PfCDPK4, Kinase-Glo ATP depletion luminescence.

Structures are written as SMILES. A number with no mark means an inactive call. For part of these data: Results with a measured potency or affinity are listed apart. Calls of active or inactive are those of the source. Unless noted, the rule behind the calls is not given here.

L-lactate dehydrogenase (Plasmodium falciparum (isolate CDC / Honduras)), sequence (Q27743 whole entry, looked up): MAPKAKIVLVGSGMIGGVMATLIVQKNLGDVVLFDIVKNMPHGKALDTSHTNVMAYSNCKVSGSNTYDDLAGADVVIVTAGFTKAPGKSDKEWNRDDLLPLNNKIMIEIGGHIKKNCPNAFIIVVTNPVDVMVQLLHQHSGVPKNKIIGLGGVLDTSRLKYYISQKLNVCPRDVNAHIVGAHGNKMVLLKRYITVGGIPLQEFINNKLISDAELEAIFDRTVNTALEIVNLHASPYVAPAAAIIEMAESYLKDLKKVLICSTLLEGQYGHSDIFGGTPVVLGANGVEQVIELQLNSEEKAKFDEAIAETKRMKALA
Plasmodium falciparum protein kinase 6 (PK6, PF3D7_1337100), sequence (Q8IDW1 1-305): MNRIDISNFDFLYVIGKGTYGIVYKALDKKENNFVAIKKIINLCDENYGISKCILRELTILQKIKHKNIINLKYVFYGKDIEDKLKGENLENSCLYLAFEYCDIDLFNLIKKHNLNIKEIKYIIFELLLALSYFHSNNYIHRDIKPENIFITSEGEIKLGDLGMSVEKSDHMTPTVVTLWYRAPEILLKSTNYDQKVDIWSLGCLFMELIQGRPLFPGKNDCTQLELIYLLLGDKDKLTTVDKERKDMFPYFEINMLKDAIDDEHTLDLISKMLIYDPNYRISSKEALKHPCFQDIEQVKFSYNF
Calcium-dependent protein kinase 1 (Plasmodium falciparum (isolate 3D7)), sequence (P62344 whole entry, looked up): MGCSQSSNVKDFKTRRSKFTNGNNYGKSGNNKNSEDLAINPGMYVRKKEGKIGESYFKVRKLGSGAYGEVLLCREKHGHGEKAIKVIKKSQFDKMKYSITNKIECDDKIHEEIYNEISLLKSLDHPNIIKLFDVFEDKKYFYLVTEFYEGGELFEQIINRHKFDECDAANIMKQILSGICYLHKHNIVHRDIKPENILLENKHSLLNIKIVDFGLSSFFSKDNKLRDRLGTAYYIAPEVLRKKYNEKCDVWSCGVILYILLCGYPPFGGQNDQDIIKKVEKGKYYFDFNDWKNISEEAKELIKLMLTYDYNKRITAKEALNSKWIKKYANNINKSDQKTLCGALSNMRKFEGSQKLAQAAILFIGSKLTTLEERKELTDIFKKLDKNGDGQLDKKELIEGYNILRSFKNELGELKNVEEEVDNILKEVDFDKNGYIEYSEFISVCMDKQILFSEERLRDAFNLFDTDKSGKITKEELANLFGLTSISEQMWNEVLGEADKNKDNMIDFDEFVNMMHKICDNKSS
Calcium-dependent protein kinase 4 (Plasmodium falciparum (isolate 3D7)), sequence (Q8IBS5 whole entry, looked up): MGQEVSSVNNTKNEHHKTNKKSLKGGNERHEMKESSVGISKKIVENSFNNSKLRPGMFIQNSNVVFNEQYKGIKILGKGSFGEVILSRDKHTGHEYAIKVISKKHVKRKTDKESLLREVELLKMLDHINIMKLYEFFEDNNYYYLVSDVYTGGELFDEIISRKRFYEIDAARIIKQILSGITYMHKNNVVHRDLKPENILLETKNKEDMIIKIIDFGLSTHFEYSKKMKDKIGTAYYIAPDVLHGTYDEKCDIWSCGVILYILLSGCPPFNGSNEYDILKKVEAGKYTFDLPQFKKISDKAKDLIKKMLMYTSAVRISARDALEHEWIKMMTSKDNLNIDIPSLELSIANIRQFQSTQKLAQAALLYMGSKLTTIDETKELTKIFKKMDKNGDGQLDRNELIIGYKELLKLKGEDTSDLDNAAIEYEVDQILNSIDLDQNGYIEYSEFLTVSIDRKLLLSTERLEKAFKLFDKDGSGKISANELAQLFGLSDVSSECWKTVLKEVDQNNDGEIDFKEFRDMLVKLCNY
Protein kinase 7 (PK7), Plasmodium falciparum 3D7 (PF3D7_0213400), sequence (Q7YTF7 1-343): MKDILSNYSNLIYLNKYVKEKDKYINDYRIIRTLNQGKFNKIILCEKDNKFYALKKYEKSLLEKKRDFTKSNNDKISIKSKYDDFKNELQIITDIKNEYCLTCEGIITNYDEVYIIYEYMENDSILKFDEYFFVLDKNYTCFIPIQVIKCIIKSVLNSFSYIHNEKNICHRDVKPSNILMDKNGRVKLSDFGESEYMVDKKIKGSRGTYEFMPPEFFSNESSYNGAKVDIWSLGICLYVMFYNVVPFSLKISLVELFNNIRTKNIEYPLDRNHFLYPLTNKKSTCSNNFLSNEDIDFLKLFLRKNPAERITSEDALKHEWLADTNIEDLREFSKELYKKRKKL

`COc1ccc(C(=O)CCC(=O)N(CCSC(C)(C)C)Cc2ccc(-c3ccc(CNCCc4ccc(S(C)(=O)=O)cc4)cn3)cc2)cc1F`: the values for the growth inhibition in assay [1] and in assay [4] were 42% and 98% (active), respectively. Moreover, the inhibition in assay [2] was 9%; in assay [3], -3%. The result in assay [5], in assay [6], in assay [7] and in assay [8] was inactive.
In the case of `COc1ccc(CN2CCN(CCCCNC(=O)c3ccc(NC(=O)c4ccc(Cl)cc4)cc3)CC2)c(OC)c1`, the growth inhibition in assay [1] is 0%; in assay [4], 94% (active). Besides, the results for the inhibition in assay [2] and in assay [3] were 25% and -6%, respectively. In addition, the result in assay [5], in assay [6], in assay [7] and in assay [8] was inactive.
With `Cc1noc(C)c1-c1cccc(CNCc2cccc(-c3ccc(-c4nc5c(C)cccc5[nH]4)cc3)c2)c1`, the figures for the growth inhibition in assay [1] and in assay [4] were 69% (active) and 103% (active), respectively. The inhibition is 24% in assay [2] and 6% in assay [3]. Further, the result in assay [5], in assay [6], in assay [7] and in assay [8] was inactive.
In the case of `Cc1ccc(NC(=O)c2cn(-c3ccccc3)nc2-c2ccc(F)cc2)cc1[N+](=O)[O-]`, the growth inhibition in assay [1] was 38%; in assay [4], 92% (active). Also, the inhibition in assay [2] was 6%; in assay [3], 8%. Further, the outcome in assay [5], in assay [6], in assay [7] and in assay [8] was inactive.
With `O=C(Nc1ccc(F)cc1)NC1CCN(c2ccnc3cc(Cl)ccc23)C1` (stereo not drawn), the growth inhibition in assay [1] is 67% (active); in assay [4] it was 101% (active). The inhibition in assay [2] was 17%; in assay [3], 2%. Further, the result in assay [5], in assay [6], in assay [7] and in assay [8] was inactive.
Regarding `N#Cc1ccc(CN2CCC(Oc3ccc(NC(=O)c4ccccc4)cc3Cl)CC2)cc1`, the growth inhibition in assay [1] is 65% (active); in assay [4], 84% (active). The inhibition was 21% in assay [2] and 1% in assay [3]. For the same compound, the outcome in assay [5], in assay [6], in assay [7] and in assay [8] was inactive.
Take `O=C(NC1CCN(Cc2ccccc2)CC1)c1cc(-c2ccncc2)c(-c2ccc(Cl)c(O)c2)o1`: the growth inhibition in assay [1] is 86% (active); in assay [4], 100% (active). For the same compound, the inhibition is 9% in assay [2] and 1% in assay [3]. Moreover, the result in assay [5], in assay [6], in assay [7] and in assay [8] was inactive.
On to `NC(N)=Nc1nc(-c2cccc(NC(=O)CCCCCCCON3C(N)=NC(N)=NC34CCCCC4)c2)cs1`, for which the growth inhibition was 89% (active) in assay [1] and 96% (active) in assay [4]. The inhibition in assay [2] is 1%; in assay [3], -8%. In addition, the outcome in assay [5], in assay [6], in assay [7] and in assay [8] was inactive.
For `COc1ccc(Nc2nccc(N3CCC(NC(=O)C(C)c4ccc(Cl)cc4)C3)n2)cc1` (stereo not drawn), the results for the growth inhibition in assay [1] and in assay [4] were 97% (active) and 85% (active), respectively. For the same compound, the inhibition in assay [2] is 35%; in assay [3] it was -4%. In addition, the outcome in assay [5], in assay [6], in assay [7] and in assay [8] was inactive.
In the case of `O=C(Nc1ccc(Cl)cc1)Nc1ccc2c(c1)N1CCN=C1S2`, the results for the growth inhibition in assay [1] and in assay [4] were 100% (active) and 99% (active), respectively. Besides, the inhibition in assay [2] was 15%; in assay [3], -1%. Moreover, the result in assay [5], in assay [6], in assay [7] and in assay [8] was inactive.
Consider `O=C(N[C@@H](Cc1ccccc1)C(=O)NCCN1CCCCC1)c1ccc(O)c(-c2cccc(C(F)(F)F)c2)c1`, for which the growth inhibition in assay [1] is 3%; in assay [4] it was 92% (active). Further, the inhibition in assay [2] was 0%; in assay [3], 7%. Further, the outcome in assay [5], in assay [6], in assay [7] and in assay [8] was inactive.
As to `O=C(Nc1cccc(CN2CCCN(CC3CCCCC3)CC2)c1)c1cc2ccccc2s1`, the growth inhibition in assay [1] is 15%; in assay [4], 96% (active). Besides, the inhibition is 29% in assay [2] and 0% in assay [3]. Moreover, the outcome in assay [5], in assay [6], in assay [7] and in assay [8] was inactive.
As to `COc1ccc(C2CC(c3cccs3)=NN2C(=O)CNc2cccc(C#N)c2)cc1OC` (stereo not drawn), the growth inhibition in assay [1] is 35%; in assay [4] it was 87% (active). Moreover, the inhibition in assay [2] was 8%; in assay [3] it was -4%. In addition, the result in assay [5], in assay [6], in assay [7] and in assay [8] was inactive.
With `Clc1cccc(C=NNc2ccnc3ccccc23)c1`, the growth inhibition in assay [1] was 44%; in assay [4], 102% (active). Moreover, the results for the inhibition in assay [2] and in assay [3] were 5% and 4%, respectively. The outcome in assay [5], in assay [6], in assay [7] and in assay [8] was inactive.
As to `O=C(Nc1cccc(Cl)c1N1CCOCC1)C(Cl)(Cl)Cl`, the growth inhibition in assay [1] is 95% (active); in assay [4] it was 96% (active). Also, the inhibition in assay [2] is 3%; in assay [3], -3%. Also, the result in assay [5], in assay [6], in assay [7] and in assay [8] was inactive.
For `Oc1ccc(Br)cc1C(O)CNCc1ccccc1OCc1ccccc1` (stereo not drawn), the growth inhibition in assay [1] is 100% (active); in assay [4], 101% (active). Moreover, the inhibition in assay [2] is 25%; in assay [3], 4%. The result in assay [5], in assay [6], in assay [7] and in assay [8] was inactive.
As to `CN(CCON1C(N)=NC(N)=NC1(C)C)c1ccccc1`, the growth inhibition is 93% (active) in assay [1] and 97% (active) in assay [4]. Also, the inhibition in assay [2] was 64% (active); in assay [3], 1%. Moreover, the outcome in assay [5], in assay [6], in assay [7] and in assay [8] was inactive.
Regarding `Cc1nc(-c2cccc(C(=O)Nc3cnc4ccccc4c3)c2)no1`, the growth inhibition in assay [1] is 12%; in assay [4], 85% (active). Also, the inhibition is 15% in assay [2] and -10% in assay [3]. Further, the outcome in assay [5], in assay [6], in assay [7] and in assay [8] was inactive.
For the compound `CN(CCCCNC(=O)/C=C/c1ccccc1)C1CC2(CCN(C(=O)OC(C)(C)C)CC2)c2ccccc21` (stereo not drawn), the growth inhibition is 51% (active) in assay [1] and 87% (active) in assay [4]. Further, the inhibition in assay [2] was 11%; in assay [3], 1%. Besides, the result in assay [5], in assay [6], in assay [7] and in assay [8] was inactive.
`Clc1ccc(CNc2ccnc(NCc3cccnc3N3CCCC3)n2)c(Cl)c1`: the growth inhibition in assay [1] is 53% (active); in assay [4] it was 85% (active). Also, the inhibition was 37% in assay [2] and -5% in assay [3]. Also, the result in assay [5], in assay [6], in assay [7] and in assay [8] was inactive.
Consider `COc1ccc(-c2ccc(NC(=O)c3cccc(F)c3)cc2)cc1CN1CCCN(C)CC1`, for which the values for the growth inhibition in assay [1] and in assay [4] were 49% and 100% (active), respectively. Further, the inhibition in assay [2] was 32%; in assay [3], -1%. The result in assay [5], in assay [6], in assay [7] and in assay [8] was inactive.

(Values after PubChem BioAssay.)
